Screening results (PubChem BioAssay)
Only some compounds are listed: those with a hit (about 21% of all), similar ones and a draw of the others.
Pf growth 96h: inhibits malaria parasite growth, 96 h; P. falciparum luciferase reporter growth, 96 h; Potency, µM (titrated, usually from 28.7 µM), inactives show top-dose activity change, negative = inhibition, most hits filed as inhibitors; 6.9% of 320,000 active; AID 504834; also: potency is read from the fitted curve at half-maximal effect; % is scaled to controls: 0 for no effect and ±100 for the full control effect
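P. falciparum expressing integrated firefly luciferase, in erythrocytes at 2% hematocrit, 0.05% parasitemia, incubated with compounds 96 h at 37 C, 5% CO2. Growth inhibition read as loss of luminescence; two-generation exposure targets delayed-death apicoplast inhibitors.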
AMA1 RON2 block: AMA1-RON2 (P. falciparum) interaction inhibition; AlphaScreen AMA1-biotinylated RON2 peptide binding; Potency, µM (highest dose often 58.2 µM), for inactives: at the highest dose activity change, negative = inhibition, most hits filed as inhibitors; 0.2% of 360,000 active; AID 720542;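 also: potency is read from the fitted curve at half-maximal effect; 0% = vehicle wells and -100% = peptide control; nearly all actives have a fitted effect of over 45% in size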
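AMA1 (3D7) with his tag at 25 nM final met compounds first, then biotinylated RON2 peptide at 25 nM; detection used donor plus acceptor beads, 10 µg/mL apiece, read by AlphaScreen after 30 min at room temperature.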
Shiga toxin inh: Shiga toxin inhibition; Vero cells, Shiga toxin protein synthesis inhibition reporter; inhibition, % at 38.7 µM; 9.2% of 290,000 active; in the data active = inhibition mostly above about 28%, no sharp cut-off; inactive = mostly below about 43%; also: 0% is about no effect
HCV inh: inhibitors of hepatitis C virus infection; AID 651820; Huh7.5.1 HCVcc-Cre infection, luciferase reporter, 44 h; 3.4% of 340,000 active; Potency, µM (top dose mostly 41.8 µM), for inactives: at the highest dose activity change, negative = inhibition, most hits filed as inhibitors; also: potency is read from the fitted curve at half-maximal effect; % is scaled to controls: 0 for no effect and ±100 for the full control effect
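Reporter virus HCVcc-Cre (~0.5 moi) infects cells exposed to compound; seeding density 1,000 cells/well with 4 h settling beforehand. Luminescence, 15 sec read, taken 44 h post-infection following a 15 min RT substrate incubation.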
CHX counter: counter-screen hit for Shiga toxin inhibitors, cycloheximide; cell reporter, cycloheximide protein synthesis inhibition counterscreen; max response, %; 12% of 300,000 active; AID 2314; in the data active = max response mostly above about 13%, no sharp cut-off; inactive = mostly below about 14%; also: read at 38.3 µM for the half of the compounds with a filed dose; 0% is about no effect
Pf growth 48h: P. falciparum growth inhibition at 48 hours (one generation); P. falciparum luciferase growth in erythrocytes, 48 h; Potency, µM (doses to about 28.7 µM), for the others: at the highest dose activity change, negative = inhibition, most hits filed as inhibitors; 5.9% of 310,000 active; AID 504832; also: potency is read from the fitted curve at half-maximal effect; % is scaled to controls: 0 for no effect and ±100 for the full control effect
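Firefly luciferase activity from engineered P. falciparum reports growth; inhibitors lower the luminescent signal. Cultures contained 2% hematocrit erythrocytes at 0.1% final parasitemia.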
The depositor's hits bear a star; ? = inconclusive; . = not tested or not shown. Unless noted, calls follow the shape of the dose curve; as a rule, active = well fitted curve in the direction sought with a large enough effect; inconclusive = small, poorly fitted or top-dose-only effect, or another doubt; inactive = no such curve, though single readings can be large; an effect the other way counts as inactive or inconclusive.

SMILES	Pf growth 96h	AMA1 RON2 block	Shiga toxin inh	HCV inh	CHX counter	Pf growth 48h
CC(Sc1nc(-c2ccccc2)nc2c1COC(C)(C)C2)C(=O)N1CCOCC1 (stereo not drawn)	8.3µM*	-2%	-8	10%	-5	.
COc1ccc(CN(Cc2cc3cc4c(cc3[nH]c2=O)OCO4)C(=O)NC2CCCCC2)cc1	17%	-11%	-3	?	-1	4.7µM*
CSc1ccc(-c2ccc3c(c2)c(Sc2ccccc2)c(-c2ccccc2)n3C)cc1	.	25%	.	.	.	.
O=C(NCc1ccc2c(c1)OCO2)C1CCCCC1	?	17%	42*	24%	13*	16%
CN1N=C(C(C)(C)C)CSC1=Nc1ccc(F)cc1	10%	0%	36	-7%	19*	?
NC(=O)C1CCCCc2c1[nH]c1ccc(Cl)cc21 (stereo not drawn)	20%	-8%	-4	-13%	-4	25%
Cc1cccc(N2CC34C=CC(O3)C(C(=O)O)C4C2=O)c1 (stereo not drawn)	13%	-16%	-5	6%	-4	28%
O=C(CSc1nnc(-c2c[nH]c3ccccc23)o1)NCC1CCCO1 (stereo not drawn)	?	12%	.	-9%	.	?
O=C1CSC(c2ccc(F)cc2)N1c1nc2ccccc2s1 (stereo not drawn)	10µM*	-24%	6	12%	-1	-5%
CCOc1ccc(S(=O)(=O)NCCC(=O)OCC(=O)NC(=O)c2cccn2C)cc1	.	-16%	.	9%	.	.
CCS(=O)(=O)c1ccc2oc(Nc3cc(Cl)ccc3OC)nc2c1	-7%	19%	-16	?	2	-14%
CC1CC(C)CN(S(=O)(=O)c2ccc(NC(=O)[C@@H]3CCCN3C(=O)c3cccs3)cc2)C1 (stereo partly drawn)	?	-5%	.	?	.	12µM*
CC1CCN(CCCNC(=O)c2n[nH]c(=O)c3ccccc23)CC1	12µM*	-15%	-19	1%	-4	21%
COCC(=O)Nc1c(C(=O)Nc2ccc3c(c2)OCO3)oc2ccccc12	218%	0%	11	8%	7	45%
COc1ccc(-c2csc(N3CCN(c4cc(C)nc5ccccc45)CC3)n2)cc1OC	?	-28%	-10	2.8µM*	0	?
COc1ccc(C(C(=O)NC2CCCC2)N(C(=O)c2snc(C(N)=O)c2N)c2ccccc2OC)cc1OC (stereo not drawn)	1%	-4%	-8	-9%	-7	9.3µM*
Cc1cc(C=O)c(C)n1-c1ccc(N2CCOCC2)c([N+](=O)[O-])c1	5%	-7%	-22	11%	-2	-11%
CC(C)(C)NC(=O)C(c1ccco1)N(Cc1ccc2c(c1)OCO2)C(=O)c1snc(C(N)=O)c1N (stereo not drawn)	9.3µM*	-8%	-3	-10%	-5	-21%
Cn1c(SCC(=O)Nc2ccc(F)cc2)nc2c(c1=O)SCC2	-3%	-12%	-23	?	16	-13%
Cc1cc(C)cc(N(C(=O)c2snc(C(N)=O)c2N)C(C(=O)NCC2CCCO2)c2ccc(C)o2)c1 (stereo not drawn)	?	-12%	-4	?	-4	?
CCOC(=O)CNC(=O)CSc1ncnc2c1cnn2-c1ccc(C)cc1	8.3µM*	-8%	-4	17%	0	15%
COc1ccc(C)cc1NC(=O)Nc1cccc(C)c1	?	-7%	5	?	1	0%
COc1ccc([C@@H]2CC(=O)[C@@H]3CN(S(=O)(=O)c4ccc(C)cc4)[C@H](c4ccccc4)C[C@@H]3N2S(=O)(=O)c2ccccc2)cc1	.	3%	.	.	.	.
Cc1onc(-c2c(F)cccc2Cl)c1C(=O)Nc1ccccc1N1CCOCC1	2.6µM*	-12%	-5	-15%	-1	1.9µM*
CC1CC(C)CN(C(=O)c2ccc3ncsc3c2)C1 (stereo not drawn)	-6%	-9%	.	32%	.	-6%
SMILES	Pf growth 96h	AMA1 RON2 block	Shiga toxin inh	HCV inh	CHX counter	Pf growth 48h
Cc1cccc(NC(=O)CSc2nc3ccc(N4C(=O)c5ccccc5C4=O)cc3s2)c1C	44%	2%	-22	10%	-3	7%
COC(=O)C1C(=O)C=C(Nc2ccc(F)cc2)CC1c1ccc(OC)cc1 (stereo not drawn)	-28%	1%	40	10%	25*	-5%
CCOC(=O)c1ccc(NC(=O)CSc2nc3c(c(=O)n2C)SC(C)C3)cc1 (stereo not drawn)	?	-13%	10	?	4	.
Nc1ccc(N=Nc2ccc(O)cc2)c(N)n1	.	-26%	.	?	.	.
CSc1ccccc1C(=O)Nc1ccc2c(c1)OCCO2	?	-6%	64	10%	23	37%
CC1CCN(C(=O)c2nc[nH]c2C(=O)N2CCC(C)CC2)CC1	36%	-6%	.	25%	.	19%
O=C(Nc1cccc(Cl)c1)c1csc([C@@H]2C[C@H](O)[C@@H](CO)O2)n1	.	10%	.	.	.	.
CCOc1cc2c(cc1OCC)CN(C(=O)c1cccc(S(=O)(=O)N3CCCC3)c1)CC2	10µM*	-10%	.	8.9µM*	.	?
O=C(CCc1ccccc1)NNC(=O)COc1ccc(Br)cc1	4%	11%	31	11µM*	-4	7%
O=C(CNC(=O)N1CC(=O)Nc2ccccc21)NCCc1c[nH]c2ccccc12	-9%	5%	-7	27%	1	6%
COc1ccc(C(=O)OCC(=O)NC2CCCCCC2)c(OC)c1	-1%	-3%	.	-8%	.	46%
O=C(Nc1cccc(Cl)c1)NC1CCCCC1	-15%	-9%	91*	-19%	38*	102%
COc1ccc(C2=NN(C(=O)CSc3nc4ncc(Cl)cc4[nH]3)C(c3ccco3)C2)cc1 (stereo not drawn)	?	-1%	-9	-18%	21*	?
CCC(C)C(=O)N1CCc2cc(-c3csc(N)n3)ccc21 (stereo not drawn)	7%	2%	65*	?	52*	28%
O=c1oc2cc(O)c(Cl)cc2c2ccccc12	25%	2%	33	-2%	-3	11%
O=S(=O)(Cc1cc(Sc2ccc(Cl)cc2)nc(-c2ccccc2)n1)c1ccccc1	?	-6%	45	6%	-1	.
CCS(=O)(=O)N1Cc2ccccc2CC1C(=O)Nc1nnc(SCc2c(Cl)cccc2Cl)s1 (stereo not drawn)	?	22%	-4	-28%	-1	?
COc1ccc(-c2nsc3c(N4CCCCC4)ncnc23)cc1	?	4%	100*	-16%	58*	185%
CC(=O)c1ccc(OCc2cc(C(=O)N3CCOCC3)no2)cc1	?	4%	79*	-6%	43*	46%
CCCNC(=O)c1ccc(N2CCC3(CC2)CC(c2ccccc2)=NO3)c(NC(=O)c2cccc(C)c2)c1	1.9µM*	-8%	9	-2%	-1	8.3µM*
Cc1ccc(NC(=O)c2sc(C)nc2C)c(C)c1	28%	6%	36*	3%	17*	11%
CCCNC(=S)Nc1ccc(Oc2ccccc2)cc1	-28%	6%	-5	?	17	.
